The test deals with Vero E6 infected with SARS-CoV-2. The experiment in a line: inhibition of SARS-CoV-2 cytopathic effect; higher = more antiviral protection, active = above 15. The settings on record: 48 h. On the technique in general: Cytopathic effects are the visible damage that an infection or toxin causes in cultured cells.

Unmarked numbers belong to inactive results.

For the compound `N=C(N)Nc1ccc(C(=O)Oc2ccc3cc(C(=N)N)ccc3c2)cc1` [nafamostat], the “inhibition of SARS-CoV-2 cytopathic effect” value (shortened to “inhibition”) (1 nM) is 1.66%; the “inhibition” value (8.33 nM) was 4.06%; the “inhibition” value (100 nM) was 4.33%; the “inhibition” value (833.33 nM) is 3.65%; the “inhibition” value (10000 nM) is 4.81%.
On the same counts, the results for `NC(CO)(CO)CO` [trometamol] are -0.18%, -2.53%, -0.26%, 2.08% and 4.11%.
For `C[C@H](CCC(=O)O)[C@H]1CC[C@H]2[C@@H]3[C@H](O)C[C@@H]4C[C@H](O)CC[C@]4(C)[C@H]3C[C@H](O)[C@]12C` [cholic-acid], the “inhibition” value is -0.3% (1 nM); 0.75% (8.33 nM); 0.02% (100 nM); -0.84% (833.33 nM); 0.54% (10000 nM).
In the same order, the values of `CCOc1cc(N)c(Cl)cc1C(=O)NCC1CN(Cc2ccc(F)cc2)CCO1` (stereo not given) [mosapride] are 0.88%, 2.99%, 3.38%, 2.51% and 6.25%.
With `CC[C@H]1CN2CCc3cc(OC)c(OC)cc3[C@@H]2C[C@@H]1C[C@H]1NCCc2cc(OC)c(OC)cc21` [emetine], the “inhibition” value reads like this: (1 nM) 1.59%; (8.33 nM) 2.17%; (100 nM) 36.2% (active); (833.33 nM) 11.6%; (10000 nM) -11.1%.
In the same order, the values of `Cc1nc2c(c(=O)[nH]1)CSCC2` are 1.12%, -1.82%, 0.46%, 0.11% and 4.1%.
Turning to `NCCCCCC(O)(P(=O)(O)O)P(=O)(O)O` [neridronic-acid], the “inhibition” value was 0.84% (1 nM); -0.27% (8.33 nM); -2.11% (100 nM); 2.29% (833.33 nM); 3.47% (10000 nM).
On to `CCc1c(C(=O)C(N)=O)c2c(OCC(=O)O)cccc2n1Cc1ccccc1` [varespladib], for which the “inhibition” value is 2.9% (1 nM); -0.54% (8.33 nM); 1.35% (100 nM); 1.32% (833.33 nM); 0.87% (10000 nM).
Consider `C[C@H]1[C@H](OC(=O)CCC(=O)O)O[C@@H]2O[C@@]3(C)CC[C@H]4[C@H](C)CC[C@@H]1[C@@]24OO3` [artesunate], for which the “inhibition” value was -1.31% (1 nM); -0.87% (8.33 nM); 1.57% (100 nM); -1.37% (833.33 nM); -11.7% (10000 nM).
With `CCCCNNC(=O)c1ccc(Br)cc1`, the “inhibition” value is, setting by setting: (1 nM) 2.76%; (8.33 nM) 1.2%; (100 nM) 2.26%; (833.33 nM) 3.31%; (10000 nM) -5.28%.
Regarding `Cc1ccc(S(=O)(=O)n2c(N)nc3ccccc32)cc1`, the “inhibition” value was -0.51% (1 nM); -0.92% (8.33 nM); -2.91% (100 nM); -2.7% (833.33 nM); -0.17% (10000 nM).
Take `O=C1NC(c2ccccc2)(c2ccccc2)C(=O)N1COP(=O)(O)O` [fosphenytoin]: the “inhibition” value is, setting by setting: (1 nM) 2.33%; (8.33 nM) 4.09%; (100 nM) 13.5%; (833.33 nM) 1.24%; (10000 nM) -0.44%.
`CC1(C)[C@H](C(=O)O)N2C(=O)C[C@H]2S1(=O)=O` [sulbactam]: the “inhibition” value runs as follows: (1 nM) 2.32%; (8.33 nM) 2.68%; (100 nM) -2.37%; (833.33 nM) -0.56%; (10000 nM) -3.63%.
On the same counts, the results for `O=C1c2cccc(O)c2C(=O)c2c(O)cccc21` [dantron] are -2.75%, -3.39%, -1.6%, -0.79% and 0.11%.
For `CC(C)[C@@H](C(=O)Nc1nccs1)c1ccc(Cl)cc1`, the “inhibition” value is 0.5% (1 nM); 0.66% (8.33 nM); 1.05% (100 nM); 1.87% (833.33 nM); 1.55% (10000 nM).
Regarding `CCOCCn1c(C2CCN(CCc3ccc(C(C)(C)C(=O)O)cc3)CC2)nc2ccccc21` [bilastine], the “inhibition” value reads like this: (1 nM) -1.57%; (8.33 nM) -0.88%; (100 nM) -1.39%; (833.33 nM) -1.14%; (10000 nM) -0.38%.
On the same counts, the results for `COc1ccc2cc1Oc1ccc(cc1)C[C@H]1c3cc(c(OC)cc3CCN1C)Oc1c(OC)c(OC)cc3c1[C@H](C2)N(C)CC3` [tetrandrine] are -2.72%, -0.14%, -1.04%, -2.19% and 69.3% (active).
`CCCC[P+](CCCC)(CCCC)Cc1ccc(NC(=O)[C@H](Cc2ccc3ccccc3c2)N/C(=N/C2CCCCC2)NC2CCCCC2)cc1`: the “inhibition” value (1 nM) was -1.29%; the “inhibition” value (8.33 nM) is -0.27%; the “inhibition” value (100 nM) is -4.22%; the “inhibition” value (833.33 nM) was -4.62%; the “inhibition” value (10000 nM) is -2.72%.

Values taken from the supplement of paper PMC13380429.
